Screens: PubChem, National Center for Advancing Translational Sciences (NCATS)
GLP1R ag = agonists of human GLP-1 receptor; P43220; Potency, µM (doses to about 45.6 µM), without a hit: at the top dose activation, most hits filed as activators; HEK293 GLP-1R CRE-luciferase, luminescence, 4-6 h; cells express a hypersensitive GLP-1R form; 0.007% of 380,000 active; further: % of control where 0% means no effect
Target sequence (P43220 whole entry, looked up): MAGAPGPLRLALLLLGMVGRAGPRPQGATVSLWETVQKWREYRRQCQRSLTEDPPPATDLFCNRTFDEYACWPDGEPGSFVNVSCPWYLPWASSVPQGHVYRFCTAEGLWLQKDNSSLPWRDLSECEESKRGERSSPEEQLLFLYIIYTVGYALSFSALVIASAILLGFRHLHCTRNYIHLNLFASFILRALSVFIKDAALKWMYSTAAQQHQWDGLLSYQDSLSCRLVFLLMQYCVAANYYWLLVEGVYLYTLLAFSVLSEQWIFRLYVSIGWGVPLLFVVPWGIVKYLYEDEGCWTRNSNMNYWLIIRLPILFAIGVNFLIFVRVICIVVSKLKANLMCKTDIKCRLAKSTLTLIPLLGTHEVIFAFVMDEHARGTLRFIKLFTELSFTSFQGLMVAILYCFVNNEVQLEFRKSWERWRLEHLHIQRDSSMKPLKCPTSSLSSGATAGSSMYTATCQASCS
PTHR1 ag = PTHR1 (human) receptor agonism; Q03431; HEK293 GP2 PTHR1 cells, GloSensor cAMP luminescence, 1 h; Potency, µM (series often up to 115 µM), inactives show at the highest dose activation, usual class: activators; 0.075% of 410,000 active; AID 743266; further: nearly all actives have a fitted effect of over 55% in size
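HEK-293-derived GP2 cells expressing PTHR1 and a GloSensor cAMP reporter, 3,000/well, plated overnight, given luciferin plus IBMX (each 0.5 mM as added) for 1 h at 37 °C, then compound for 1 h at 37 °C. Luminescence was read after 15 min at room temperature.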
GLP1R cytotox = cytotoxic in the GLP-1 receptor inverse agonist counter-screen; HEK293 cAMP-luciferase reporter cells, luminescence, 24 h; Potency, µM (highest dose often 38.3 µM), for inactives: top-dose activity change, negative = inhibition, actives largely listed as inhibitors; 0.13% of 410,000 active;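 further: loss of luciferase light is scored as toxicity; on the % scale 0 is the no-effect control and ±100 the full control effect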
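Seeding density was 200 cells/uL; after overnight-length (12 h) culture, 23 nL compounds went on for 24 h at 37 °C. Readout used a luciferase detection reagent, luminescence taken after 12 min at room temperature.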
GLP1R inv ag = GLP-1 receptor (human) inverse agonism; HEK293 GLP-1R CRE-luciferase, luminescence, 24 h; GLP-1R form is constitutively active; 1.6% of 410,000 active; Potency, µM (doses to about 38.3 µM), for the others: at the top dose activity change, negative = inhibition, hits mostly inhibitors; AID 624417; P43220; further: on the % scale 0 is the no-effect control and ±100 the full control effect; nearly all actives have a fitted effect of over 55% in size
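GLP-1R inverse agonism mode: basal reporter luminescence in engineered HEK293 cells measured after one day of compound exposure at 37 deg C, with a 12 min room-temperature detection step.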
Numbers without * were called inactive; [ ] = dose if it differs, or a comment. Shown are actives, neighbours in structure and some others; about 1.7% of the full set was active somewhere. The call rests on the fitted dose curve; in most records, active means well fitted curve in the direction sought with a large enough effect; inconclusive means small, poorly fitted or top-dose-only effect, or another doubt; inactive means no such curve, though single readings can be large; an effect the other way counts as inactive or inconclusive. Potency means the concentration at half of the fitted maximal effect.

Results for O=C(NC(NC(=S)Nc1ccccc1O)C(Cl)(Cl)Cl)c1ccco1 (configuration not stated) ?
GLP1R ag: -8%; PTHR1 ag: inactive; GLP1R cytotox: -5%; GLP1R inv ag: inconclusive

Results for CCOC(=O)c1sc(NC(C)=O)cc1C ?
GLP1R ag: 2%; PTHR1 ag: -21%; GLP1R cytotox: -14%; GLP1R inv ag: 36%

How did CCOc1ccc(NC(=O)N2CC(C)OC(C)C2)cc1 (configuration not stated) do in these assays?
GLP1R ag: -2%; PTHR1 ag: -3%; GLP1R cytotox: -7%; GLP1R inv ag: 2%

Results for CN(C(=O)CSc1nc2ccccc2n1Cc1cccc(C(F)(F)F)c1)c1ccccc1 ?
PTHR1 ag: -16%; GLP1R cytotox: -18%; GLP1R inv ag: 10µM*

What do the screens show for `COc1ccc(-c2onc(C)c2C)cc1S(=O)(=O)Nc1ccc(OC(F)(F)F)cc1`?
PTHR1 ag: -92%; GLP1R cytotox: -5%; GLP1R inv ag: 13µM*

What do the screens show for `CCCCCC1CCC(c2n[nH]c(=S)n2C)CC1` (configuration not stated)?
GLP1R ag: 8%; PTHR1 ag: inactive; GLP1R cytotox: 3.2µM*; GLP1R inv ag: inconclusive

How did CC(C)C[C@H](NC(=O)OC(C)(C)C)c1nnc(SCc2ccccc2)o1 do in these assays?
GLP1R ag: 0%; PTHR1 ag: -5%[57.5 µM]; GLP1R cytotox: 2%; GLP1R inv ag: 8.9µM*

How did Cc1cc(C)c(S(=O)(=O)N2CCN(C(=O)c3c(C)nn(-c4ccccc4)c3Cl)CC2)c(C)c1 do in these assays?
GLP1R ag: -19%; PTHR1 ag: -42%; GLP1R cytotox: -8%; GLP1R inv ag: 8.9µM*

Results for O=C(N=Nc1c(O)[nH]c2ccc(F)cc12)C1COc2ccccc2O1 (configuration not stated) ?
GLP1R ag: 8%; PTHR1 ag: -5%; GLP1R cytotox: -8%; GLP1R inv ag: 5%

How did CC(C)(C)OC(=O)N1CCC(c2c(C(=O)NCC3CCN(C4CCCC4)C3)cnn2-c2ccccc2)CC1 (configuration not stated) do in these assays?
GLP1R ag: 11%; PTHR1 ag: inactive; GLP1R cytotox: 0%; GLP1R inv ag: inconclusive

What do the screens show for `CCCCN(CC)S(=O)(=O)c1ccc2c(c1)n(C)c(=O)c(=O)n2C`?
GLP1R ag: -8%; PTHR1 ag: inactive; GLP1R cytotox: 9%; GLP1R inv ag: 15%

How did COc1ccc(-n2ncc(C(=O)NCCN3CCOCC3)c2C2CCN(C(=O)OC(C)(C)C)CC2)cc1 do in these assays?
PTHR1 ag: 26%; GLP1R cytotox: 15%; GLP1R inv ag: 1%

What do the screens show for `Cn1c(CN2CCCC2)nc2cc(NS(=O)(=O)c3ccc(Cl)cc3)ccc21`?
GLP1R ag: -2%; PTHR1 ag: -9%[57.5 µM]; GLP1R cytotox: 17%; GLP1R inv ag: 4µM*

What do the screens show for `N/C(=N\OC(=O)/C=C/c1ccccc1)c1ccccc1`?
GLP1R ag: -4%; PTHR1 ag: -15%[57.5 µM]; GLP1R cytotox: -1%; GLP1R inv ag: -2%

What do the screens show for `CC(OC(=O)Cn1cnc2c1c(=O)n(C)c(=O)n2C)C(=O)NC1(C#N)CCCCC1` (configuration not stated)?
GLP1R ag: -2%; PTHR1 ag: -9%; GLP1R cytotox: 14%; GLP1R inv ag: -8%

Results for Cc1nn(Cc2ccccc2Cl)c(C)c1C(=O)NCC(c1cccs1)N1CCOCC1 (configuration not stated) ?
GLP1R ag: 2%; PTHR1 ag: inactive; GLP1R cytotox: inconclusive; GLP1R inv ag: inconclusive

What do the screens show for `Cc1ccnc(NC(=O)c2ccc(S(=O)(=O)N3CCCCCC3)cc2)c1`?
GLP1R ag: 7%; PTHR1 ag: -22%; GLP1R cytotox: 7%; GLP1R inv ag: 11µM*

Results for CCOC(=O)c1sc(NC(=O)Nc2ccccc2Cl)cc1C ?
GLP1R ag: -15%; PTHR1 ag: -17%; GLP1R cytotox: inconclusive; GLP1R inv ag: 7.9µM*

Results for Cc1cnc(NC(=O)c2ccc(OCC3CCCO3)cc2)s1 (configuration not stated) ?
GLP1R ag: -5%; PTHR1 ag: -32%; GLP1R cytotox: 2%; GLP1R inv ag: 5µM*
